From PubChem BioAssay
The source made the active and inactive calls. Unless noted, how the calls were made is not given here.

Experiments:
[1] = anti-His antibody binders, primary screen, artefact control for SMM control protein annotation, biochemical, small-molecule microarray, 635 nm fluorescence (AID 1128); settings: anti-His Alexa647 antibody binding, higher = more signal;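 further: score merges feature fluorescence with signal-to-noise for each printed compound spot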
[2] = system: Human papillomavirus type 1a E7 protein (residues 1-88); assay: HPV1a E7 small-molecule binders, primary screen, biochemical, small-molecule microarray, residues 1-88, 635 nm (AID 1129); settings: small-molecule microarray binding, fluorescence 635 nm; higher = more signal
[3] = molecular target: Focal adhesion kinase 1 (Homo sapiens) (UniProt Q05397); assay: small-molecule microarray binders of FAK, primary screen, biochemical, 635/667 nm fluorescence, BSA, DTT (AID 1130); settings: PTK2 binding, 635 nm fluorescence, higher = more signal;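 further: composite of spot emission at 667 nm and signal to noise over triplicate slides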
[4] = system: Fibrinogen (Alexa647-labelled); assay: fibrinogen binders on compound microarrays, profiling panel, artefact control for SMM control-protein annotation, biochemical, small-molecule microarray, 635/667 nm fluorescence (AID 1131); settings: fibrinogen-A647 binding fluorescence, higher = more signal;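 further: z-score merges 667 nm fluorescence with per-spot signal-to-noise over triplicate slides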
[5] = molecular target: Follistatin (Homo sapiens) (UniProt P19883); assay: follistatin binders on small-molecule microarrays, primary screen, biochemical, small-molecule microarray, 635/667 nm fluorescence (AID 1132); settings: FST binding, 635 nm fluorescence, higher = more signal
[6] = molecular target: Fibroblast growth factor 2 (Homo sapiens) (UniProt P09038); assay: FGF2 binders on small-molecule microarrays, primary screen, biochemical, small-molecule microarray, 635/667 nm fluorescence (AID 1133); settings: small-molecule microarray binding, FGF2, fluorescence 635/667; higher = more signal
[7] = mitochondrial membrane potential change in A549 cells, profiling panel, cell-based, JC-1 fluorescence, basal, 24 h, 100 nL (AID 1138); settings: higher = more signal;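 further: A549 lung adenocarcinoma cells under basal conditions with no added stimulus; test concentration not given here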
Lefty1 = Lefty1 binders on small-molecule microarrays, primary screen, biochemical, small-molecule microarray, 635/667 nm fluorescence (AID 1139); settings: small-molecule microarray binding, fluorescence 635/667; higher = more signal
[8] = system: wheat germ agglutinin (Triticum aestivum), Alexa647-labelled; assay: wheat germ agglutinin binders on compound microarrays, profiling panel, artefact control for SMM control-protein annotation, biochemical, small-molecule microarray, 635/667 nm fluorescence (AID 1140); settings: WGA-A647 binding, 635 nm fluorescence, higher = more signal;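 further: score merges 667 nm feature emission with signal to noise over triplicate slides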
[9] = molecular target: Luciferin 4-monooxygenase (Photinus pyralis) (UniProt P08659); assay: firefly luciferase enzyme inhibitors, primary screen, biochemical, luminescence, purified enzyme, 2006 set (AID 1141); settings: SteadyGlo luminescence, 30 min, higher = more signal, called active from +8 up or from −8 down;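 further: cell-free assay with purified firefly luciferase at 100 ng per well in PBS; test concentration not given here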
[10] = system: Wnt5a (protein binding on small-molecule microarray); assay: Wnt5a binders on small-molecule microarray, primary screen, biophysical, 635/667 nm fluorescence (AID 1142); settings: 635 nm fluorescence, higher = more signal;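 further: fluorescence read at 667 nm with signal to noise per printed feature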
[11] = cell viability in Huh7 cells, primary screen, cytotoxicity control for HCV replication inhibitor project, CellTiter-Glo luminescence, basal, 48 h (AID 1143); settings: Huh7 HCV replicon, higher = more signal, called active from +8 up or from −8 down;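 further: Huh7 hepatoma cells carrying a hepatitis C replication reporter with no stimulus; test concentration not given here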
[12] = P. aeruginosa biofilm formation inhibitors, primary screen, PAO1 strain, BacTiter-Glo luminescence, LB-PBS (AID 1144); settings: 12 h, higher = more signal
[13] = CREB reporter modulators without forskolin, primary screen, cell-based, PC12, CRE-LacZ reporter, unstimulated (AID 1145); settings: no forskolin, luminescence, 4.5 h, higher = more signal, called active from +8 up or from −8 down
[14] = CREB reporter modulators under forskolin, primary screen, cell-based, PC12, CRE-LacZ reporter, forskolin-stimulated (AID 1146); settings: luminescence, 4.5 h, higher = more signal, called active from +8 up or from −8 down;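 further: PC12 cells with 6xCRE LacZ reporter stimulated by forskolin 10 µM; beta-galactosidase reporter signal reflecting CREB driven transcription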
[15] = molecular target: Streptavidin (Streptomyces avidinii) (UniProt P22629); assay: streptavidin binders on small-molecule microarray, primary screen, artefact control for SMM compound annotation, biophysical, 635/667 nm fluorescence (AID 1147); settings: streptavidin binding, higher = more signal;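 further: signal reflects streptavidin binding to arrayed compounds as a control protein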
[16] = small-molecule binders of probe aInhba, primary screen, biochemical, small-molecule microarray, 635/667 nm fluorescence (AID 1148); settings: higher = more signal;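 further: score merges 667nm spot fluorescence with signal-to-noise for antibody binding to printed compounds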
Torsin-1A (Homo sapiens) [17] = molecular target: Torsin-1A (Homo sapiens) (UniProt O14656); assay: torsin A binders from cell lysate, primary screen, small-molecule microarray, wild-type, 635/667 nm (AID 1149); settings: COS7 hTOR1A-WT lysate, 635 nm fluorescence, higher = more signal
Torsin-1A (Homo sapiens) [18] = molecular target: Torsin-1A (Homo sapiens) (UniProt O14656); assay: small-molecule binders of mutant TOR1A in lysate, primary screen, cell lysate, small-molecule microarray, COS7 lysate, 635/667 nm fluorescence (AID 1150); settings: COS7 hTOR1A mutant lysate, 635 nm fluorescence, higher = more signal;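 further: score pools 667 nm emission and signal to noise measuring lysate protein binding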
[19] = system: Sonic hedgehog protein (Shh); assay: small-molecule binders of Shh protein, primary screen, biochemical, small-molecule microarray, 635/667 nm fluorescence (AID 1151); settings: small-molecule microarray binding, 635 nm fluorescence; higher = more signal;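 further: Shh protein binding to compounds spotted on small-molecule microarray slides; score combines spot fluorescence intensity with signal-to-noise across triplicate slides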

Chain of Streptavidin (Streptomyces avidinii) (P22629 whole entry, looked up): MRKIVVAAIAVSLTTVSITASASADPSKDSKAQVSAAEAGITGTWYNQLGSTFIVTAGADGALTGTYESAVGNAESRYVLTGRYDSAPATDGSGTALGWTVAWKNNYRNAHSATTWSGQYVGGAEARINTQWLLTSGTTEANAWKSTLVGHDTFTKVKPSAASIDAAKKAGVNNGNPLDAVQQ
Chain of Torsin-1A (Homo sapiens) (O14656 whole entry, looked up): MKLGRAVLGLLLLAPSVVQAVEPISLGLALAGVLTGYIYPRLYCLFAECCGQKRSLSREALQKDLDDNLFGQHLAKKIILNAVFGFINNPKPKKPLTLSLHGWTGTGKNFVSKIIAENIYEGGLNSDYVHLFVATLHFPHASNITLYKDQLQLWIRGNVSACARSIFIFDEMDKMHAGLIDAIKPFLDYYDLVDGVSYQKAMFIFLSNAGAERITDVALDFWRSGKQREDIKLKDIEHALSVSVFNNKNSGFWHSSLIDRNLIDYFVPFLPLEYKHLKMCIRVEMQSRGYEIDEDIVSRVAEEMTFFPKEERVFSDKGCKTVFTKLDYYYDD
Chain of Follistatin (Homo sapiens) (P19883 whole entry, looked up): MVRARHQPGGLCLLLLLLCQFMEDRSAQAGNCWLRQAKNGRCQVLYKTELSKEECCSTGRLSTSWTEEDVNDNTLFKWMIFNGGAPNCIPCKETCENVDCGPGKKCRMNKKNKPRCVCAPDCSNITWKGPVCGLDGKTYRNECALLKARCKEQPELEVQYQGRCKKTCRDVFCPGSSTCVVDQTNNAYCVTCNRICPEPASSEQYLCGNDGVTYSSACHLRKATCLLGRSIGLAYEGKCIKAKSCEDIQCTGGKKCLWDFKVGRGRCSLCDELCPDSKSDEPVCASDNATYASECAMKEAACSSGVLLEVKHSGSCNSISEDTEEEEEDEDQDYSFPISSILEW
Chain of Luciferin 4-monooxygenase (Photinus pyralis) (P08659 whole entry, looked up): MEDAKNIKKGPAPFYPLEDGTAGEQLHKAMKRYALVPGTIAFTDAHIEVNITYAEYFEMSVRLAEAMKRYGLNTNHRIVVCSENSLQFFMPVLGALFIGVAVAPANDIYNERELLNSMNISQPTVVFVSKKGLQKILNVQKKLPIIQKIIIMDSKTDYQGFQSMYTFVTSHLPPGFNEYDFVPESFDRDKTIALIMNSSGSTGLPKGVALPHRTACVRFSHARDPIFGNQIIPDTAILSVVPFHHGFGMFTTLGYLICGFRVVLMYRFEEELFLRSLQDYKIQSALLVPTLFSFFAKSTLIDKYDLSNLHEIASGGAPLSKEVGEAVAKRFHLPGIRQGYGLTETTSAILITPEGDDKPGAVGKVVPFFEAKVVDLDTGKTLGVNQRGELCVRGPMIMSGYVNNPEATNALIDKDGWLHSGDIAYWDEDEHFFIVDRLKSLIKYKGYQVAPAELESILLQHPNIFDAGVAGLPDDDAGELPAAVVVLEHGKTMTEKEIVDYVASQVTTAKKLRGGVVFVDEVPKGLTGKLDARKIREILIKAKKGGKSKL
Chain of Fibroblast growth factor 2 (Homo sapiens) (P09038 whole entry, looked up): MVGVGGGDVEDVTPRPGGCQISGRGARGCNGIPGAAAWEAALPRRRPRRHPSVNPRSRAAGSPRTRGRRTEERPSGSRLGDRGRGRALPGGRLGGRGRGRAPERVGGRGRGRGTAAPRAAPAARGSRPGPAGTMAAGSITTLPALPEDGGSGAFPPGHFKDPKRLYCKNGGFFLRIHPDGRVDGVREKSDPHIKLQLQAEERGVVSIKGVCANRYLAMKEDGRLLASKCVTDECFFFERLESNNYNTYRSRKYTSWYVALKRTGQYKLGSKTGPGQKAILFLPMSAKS
Chain of Focal adhesion kinase 1 (Homo sapiens) (Q05397 whole entry, looked up): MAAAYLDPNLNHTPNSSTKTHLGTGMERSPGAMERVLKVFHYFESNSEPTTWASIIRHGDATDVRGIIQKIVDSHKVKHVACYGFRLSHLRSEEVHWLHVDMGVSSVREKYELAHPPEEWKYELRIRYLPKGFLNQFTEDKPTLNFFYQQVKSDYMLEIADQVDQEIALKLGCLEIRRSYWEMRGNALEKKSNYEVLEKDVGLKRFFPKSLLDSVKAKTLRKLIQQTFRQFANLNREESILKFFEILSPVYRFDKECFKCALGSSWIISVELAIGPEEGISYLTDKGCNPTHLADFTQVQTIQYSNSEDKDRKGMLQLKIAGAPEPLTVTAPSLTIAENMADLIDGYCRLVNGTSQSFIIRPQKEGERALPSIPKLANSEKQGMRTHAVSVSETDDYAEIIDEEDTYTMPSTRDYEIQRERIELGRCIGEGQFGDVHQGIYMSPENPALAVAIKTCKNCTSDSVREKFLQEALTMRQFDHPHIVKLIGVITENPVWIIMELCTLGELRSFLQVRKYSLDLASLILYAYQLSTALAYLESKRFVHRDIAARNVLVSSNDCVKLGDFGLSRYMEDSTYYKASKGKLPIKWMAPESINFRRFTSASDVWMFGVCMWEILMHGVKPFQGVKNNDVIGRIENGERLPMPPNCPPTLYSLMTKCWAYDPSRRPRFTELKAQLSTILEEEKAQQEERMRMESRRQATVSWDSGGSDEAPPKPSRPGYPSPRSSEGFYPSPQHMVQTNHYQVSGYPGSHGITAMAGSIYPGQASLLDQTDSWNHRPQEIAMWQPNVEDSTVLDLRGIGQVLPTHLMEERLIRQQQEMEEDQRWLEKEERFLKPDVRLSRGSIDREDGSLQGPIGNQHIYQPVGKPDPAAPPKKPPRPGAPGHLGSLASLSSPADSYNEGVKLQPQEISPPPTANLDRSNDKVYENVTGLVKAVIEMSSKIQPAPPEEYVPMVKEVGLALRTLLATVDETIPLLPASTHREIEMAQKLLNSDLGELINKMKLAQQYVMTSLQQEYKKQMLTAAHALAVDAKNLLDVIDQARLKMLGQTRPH

O=C(NCC(O)CO)[C@]1(CCS(=O)(=O)c2ccccc2)N=C(c2ccc(OCCCO)cc2)O[C@@H]1c1ccccc1 (stereo not given in full)
composite z-score [1]: 1.14 | composite z-score [2]: 1.27 | composite z-score [3]: 0.516 | composite z-score [4]: 0.976 | composite z-score [5]: 0.866 | composite z-score [6]: -0.702 | z-score [7]: 0.439 | composite z-score (Lefty1): -1.11 | composite z-score [8]: 1.54 | z-score [9]: 0.0334 (inactive) | composite z-score [10]: 0.299 | z-score [11]: -0.084 (inactive) | z-score [12]: 0.295 (inactive) | z-score [13]: 0.596 (inactive) | z-score [14]: -0.0842 (inactive) | composite z-score [15]: 1.03 | composite z-score [16]: -0.0567 | composite z-score (Torsin-1A (Homo sapiens) [17]): 0.499 | composite z-score (Torsin-1A (Homo sapiens) [18]): 1.48 | composite z-score [19]: -1.05

COc1ccc([Si](C)(C)[C@@H]2[C@@H](CCO)O[C@]3(C(=O)N(Cc4cccc(N5CCCCC5=O)c4)c4ccccc43)[C@H]2C)cc1
composite z-score [1]: 0.49 | composite z-score [2]: 1.17 | composite z-score [3]: 0.0366 | composite z-score [4]: 0.825 | composite z-score [5]: 1.01 | composite z-score [6]: 0.885 | z-score [7]: -0.425 | composite z-score (Lefty1): 0.883 | composite z-score [8]: 0.746 | z-score [9]: -0.724 (inactive) | composite z-score [10]: -0.0438 | z-score [11]: -7.9 (inactive) | z-score [12]: 0.671 (inactive) | z-score [13]: 15.5 (active) | z-score [14]: 0.456 (inactive) | composite z-score [15]: -0.276 | composite z-score [16]: -0.024 | composite z-score (Torsin-1A (Homo sapiens) [17]): 0.38 | composite z-score (Torsin-1A (Homo sapiens) [18]): 0.965 | composite z-score [19]: 1.27

[N-]=[N+]=NCc1ccccc1C[C@]1(C(=O)N2CCOCC2)N=C(c2ccc(OCCCO)cc2)O[C@H]1c1ccccc1
composite z-score [1]: 1.22 | composite z-score [2]: 0.672 | composite z-score [3]: -0.0665 | composite z-score [4]: 0.909 | composite z-score [5]: 0.826 | composite z-score [6]: 0.816 | z-score [7]: 0.078 | composite z-score (Lefty1): 0.0094 | composite z-score [8]: 0.359 | z-score [9]: 0.4 (inactive) | composite z-score [10]: 0.258 | z-score [11]: -5.35 (inactive) | z-score [12]: -0.764 (inactive) | z-score [13]: 0.391 (inactive) | z-score [14]: -1.5 (inactive) | composite z-score [15]: 0.981 | composite z-score [16]: 0.0091 | composite z-score (Torsin-1A (Homo sapiens) [17]): 0.0039 | composite z-score (Torsin-1A (Homo sapiens) [18]): 0.348 | composite z-score [19]: -0.147

CN1C(=O)C2C=CC(C(O)C(c3ccccc3)c3ccccc3)N(Nc3ccccc3)C2C1=O (stereo not given)
composite z-score [1]: 0.889 | composite z-score [2]: 1.19 | composite z-score [3]: 0.668 | composite z-score [4]: 1.03 | composite z-score [5]: 1.36 | composite z-score [6]: 0.0635 | z-score [7]: 0.0496 | composite z-score (Lefty1): 0.643 | composite z-score [8]: 0.889 | z-score [9]: -0.0128 (inactive) | composite z-score [10]: 0.35 | z-score [11]: -1.91 (inactive) | z-score [12]: -0.437 (inactive) | z-score [13]: -0.14 (inactive) | z-score [14]: 0.574 (inactive) | composite z-score [15]: 1.49 | composite z-score [16]: 0.0857 | composite z-score (Torsin-1A (Homo sapiens) [17]): 0.096 | composite z-score (Torsin-1A (Homo sapiens) [18]): 0.585 | composite z-score [19]: 0.424

CCCNC(=O)[C@@]1(C)c2ccccc2C(=O)N(Cc2cc(C(F)(F)F)cc(C(F)(F)F)c2)[C@H]1c1ccc(CO)cc1
composite z-score [1]: 2.41 | composite z-score [2]: 0.903 | composite z-score [3]: 0.147 | composite z-score [4]: 0.267 | composite z-score [5]: 0.127 | composite z-score [6]: 0.68 | z-score [7]: -0.704 | composite z-score (Lefty1): -0.524 | composite z-score [8]: 0.463 | z-score [9]: 0.517 (inactive) | composite z-score [10]: -0.332 | z-score [11]: -5.52 (inactive) | z-score [12]: -0.889 (inactive) | z-score [13]: 0.0548 (inactive) | z-score [14]: 0.532 (inactive) | composite z-score [15]: -0.974 | composite z-score [16]: -0.128 | composite z-score (Torsin-1A (Homo sapiens) [17]): -0.0659 | composite z-score (Torsin-1A (Homo sapiens) [18]): -0.216 | composite z-score [19]: 0.103

COc1ccc([Si](C)(C)[C@@H]2[C@@H](CC(=O)N3Cc4ccccc4C[C@H]3CO)O[C@]3(C(=O)N(Cc4cccc(N5C(=O)COc6ccccc65)c4)c4ccccc43)[C@H]2C)cc1
composite z-score [1]: 1.16 | composite z-score [2]: 1 | composite z-score [3]: 0.261 | composite z-score [4]: 0.269 | composite z-score [5]: 1.26 | composite z-score [6]: 1.76 | z-score [7]: -0.0295 | composite z-score (Lefty1): 1.25 | composite z-score [8]: 0.0948 | z-score [9]: -0.438 (inactive) | composite z-score [10]: -0.0857 | z-score [11]: -4.33 (inactive) | z-score [12]: -0.219 (inactive) | z-score [13]: 3.56 (inactive) | z-score [14]: -0.431 (inactive) | composite z-score [15]: 0.535 | composite z-score [16]: -0.18 | composite z-score (Torsin-1A (Homo sapiens) [17]): 0.718 | composite z-score (Torsin-1A (Homo sapiens) [18]): 0.301 | composite z-score [19]: 1.57

[N-]=[N+]=Nc1ccccc1[C@@H]1OC(c2ccc(OCCCO)cc2)=N[C@]1(CCS(=O)(=O)c1ccccc1)C(=O)O
composite z-score [1]: 1.12 | composite z-score [2]: 1.22 | composite z-score [3]: 0.688 | composite z-score [4]: 1.03 | composite z-score [5]: 1.25 | composite z-score [6]: 0.933 | z-score [7]: -1.83 | composite z-score (Lefty1): 0.874 | composite z-score [8]: 0.867 | z-score [9]: -15.1 (active) | composite z-score [10]: 0.301 | z-score [11]: -0.781 (inactive) | z-score [12]: 1.08 (inactive) | z-score [13]: 0.0594 (inactive) | z-score [14]: -0.0642 (inactive) | composite z-score [15]: 1.04 | composite z-score [16]: 0.0559 | composite z-score (Torsin-1A (Homo sapiens) [17]): 0.164 | composite z-score (Torsin-1A (Homo sapiens) [18]): 0.719 | composite z-score [19]: 0.848

CN1C(=O)C2C=CC(C(O)c3ccc(Br)cc3)N(Nc3ccccc3)C2C1=O (stereo not given)
composite z-score [1]: -0.233 | composite z-score [2]: -0.426 | composite z-score [3]: 0.1 | composite z-score [4]: -0.23 | composite z-score [5]: -1.12 | composite z-score [6]: -1.22 | z-score [7]: -0.101 | composite z-score (Lefty1): -1.33 | composite z-score [8]: 0.387 | z-score [9]: -1.11 (inactive) | composite z-score [10]: -0.323 | z-score [11]: 1.06 (inactive) | z-score [12]: -0.595 (inactive) | z-score [13]: 1.6 (inactive) | z-score [14]: 0.127 (inactive) | composite z-score [15]: -0.524 | composite z-score [16]: -0.0523 | composite z-score (Torsin-1A (Homo sapiens) [17]): 0.24 | composite z-score (Torsin-1A (Homo sapiens) [18]): 0.828 | composite z-score [19]: -1.09

O=C1OCCC=C[C@H]2OC34C=CCN(c5ccc6ccccc6c5)C(=O)[C@H]3N(CCCCCCO)C(=O)[C@@H]4C12 (stereo not given in full)
composite z-score [1]: -0.365 | composite z-score [2]: -0.992 | composite z-score [3]: -0.0504 | composite z-score [4]: -0.771 | composite z-score [5]: -0.761 | composite z-score [6]: -0.97 | z-score [7]: 1.48 | composite z-score (Lefty1): -0.61 | composite z-score [8]: -0.451 | z-score [9]: -1.2 (inactive) | composite z-score [10]: -0.315 | z-score [11]: -0.211 (inactive) | z-score [12]: -0.0556 (inactive) | z-score [13]: 0.0605 (inactive) | z-score [14]: 0.771 (inactive) | composite z-score [15]: -1.1 | composite z-score [16]: -0.179 | composite z-score (Torsin-1A (Homo sapiens) [17]): 2.39 | composite z-score (Torsin-1A (Homo sapiens) [18]): 2.75 | composite z-score [19]: -0.305
